Consider 17 molecules from PubChem BioAssay (EPA / NIEHS).

What all share (details): mRNA level, 48 h; actives raise or lower the signal
Read-out in assay [1]: Glutathione S-transferase M3 (GSTM3), GSTM3 (gene 2947)
Briefly: LTEA_HepaRG_GSTM3: Life Technologies and Expression Analysis (LTEA) Assay for Glutathione S-transferase M3 (GSTM3) using HepaRG (AID 2283501). The method, boiled down:
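HepaRG, plated 48 h, then serum-free induction medium; test chemical 48 h, duplicate; 100 uM top, half-log x8, 0.5% DMSO. Read-out: GSTM3 mRNA (TaqMan qRT-PCR, Fluidigm array). Bidirectional fit vs DMSO.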

Read-out in assay [2]: Heat shock 70 kDa protein 1 (HSPA1A), gene 3303
Briefly: LTEA_HepaRG_HSPA1A: Life Technologies and Expression Analysis (LTEA) Assay for Heat shock 70 kDa protein 1 (HSPA1A) using HepaRG (AID 2283502). The gist of the method:
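Cells were plated and cultured for 48 h, then switched to serum-free induction medium. Chemicals were added at eight half-log concentrations up to 100 uM for 48 h. RNA was then isolated and HSPA1A measured by qRT-PCR with bidirectional curve fitting against DMSO.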

Read-out in assay [3]: Hypoxia-inducible factor 1-alpha (Homo sapiens) (UniProt Q16665)
Briefly: LTEA_HepaRG_HIF1A: Life Technologies and Expression Analysis (LTEA) Assay for Hypoxia-inducible factor 1 (HIF1A) Trancription factor using HepaRG (AID 2283503). The gist of the method:
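HIF1A transcript level read by qRT-PCR (ACTB, GAPDH, POLR2A normalization) after 48 h chemical exposure of HepaRG cultures. Eight half-log concentrations, top 100 uM, 0.5% DMSO vehicle, duplicates; bidirectional curve fit against DMSO baseline.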

Read-out in assay [4]: 3-Hydroxy-3-Methylglutaryl-CoA Synthase 2 (HMGCS2), HMGCS2 (gene 3158)
Briefly: LTEA_HepaRG_HMGCS2: Life Technologies and Expression Analysis (LTEA) Assay for 3-Hydroxy-3-Methylglutaryl-CoA Synthase 2 (HMGCS2) using HepaRG (AID 2283504). The method, boiled down: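 HepaRG, plated 48 h then switched to serum-free induction media; cmpd 8-pt, max 100 uM, 1/2-log, 0.5% DMSO, n=2, 48 h. HMGCS2 mRNA by Fluidigm TaqMan qRT-PCR, ACTB/GAPDH/POLR2A norm; bidirectional fit vs DMSO.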

Read-out in another assay: HGF (gene 3082)
Briefly: LTEA_HepaRG_HGF: Life Technologies and Expression Analysis (LTEA) Assay for Hepatocyte Growth Facto (HGF) using HepaRG (AID 2283505). The gist of the method: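 Read-out is HGF transcript level by qRT-PCR, normalized to three housekeeping genes, fitted bidirectionally against 0.5% DMSO vehicle. Human HepaRG cells received test chemicals for 48 h at up to 100 uM.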

Read-out in assay [5]: Insulin Like Growth Factor 1 (IGF1), IGF1 (gene 3479)
Briefly: LTEA_HepaRG_IGF1: Life Technologies and Expression Analysis (LTEA) Assay for Insulin Like Growth Factor 1 (IGF1) using HepaRG (AID 2283506). The method, boiled down: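 Cells are thawed, plated and cultured 48 h, then exposed in duplicate to chemical (highest 100 uM, half-log steps, 0.5% DMSO) for another 48 h. Total RNA is analysed by Fluidigm qRT-PCR for IGF1 expression relative to vehicle.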

Read-out in assay [6]: Intercellular Adhesion Molecule 1 (ICAM1), ICAM1 (gene 3383)
Briefly: LTEA_HepaRG_ICAM1: Life Technologies and Expression Analysis (LTEA) Assay for Intercellular Adhesion Molecule 1 (ICAM1) using HepaRG (AID 2283507). The gist of the method:
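Readout is qRT-PCR mRNA level, normalized to three housekeeping genes and fitted bidirectionally against 0.5% DMSO vehicle. Human HepaRG cultures received compound for 48 h, top concentration 100 uM with half-log dilutions.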

Read-out in assay [7]: Insulin-like growth factor-binding protein 1 (IGFBP1), IGFBP1 (gene 3484)
Briefly: LTEA_HepaRG_IGFBP1: Life Technologies and Expression Analysis (LTEA) Assay for Insulin-like growth factor-binding protein 1 (IGFBP1) using HepaRG (AID 2283508). The method, boiled down: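 Thawed HepaRG cells are plated for 48 h, switched to serum-free induction medium, then dosed in duplicate for another 48 h (100 uM top, half-log steps). Lysates in RLT go to qRT-PCR, and gain or loss of signal is fitted relative to vehicle.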

Read-out in assay [8]: Interleukin 6 (IL6), IL6 (gene 3569)
Briefly: LTEA_HepaRG_IL6: Life Technologies and Expression Analysis (LTEA) Assay for Interleukin 6 (IL6) using HepaRG (AID 2283509). The gist of the method: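 Changes in IL6 mRNA, up or down relative to 0.5% DMSO controls, were derived from concentration-response curves in human HepaRG cells treated for 48 h at up to 100 uM, with ACTB, GAPDH and POLR2A as normalizers.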

Read-out in assay [9]: Interleukin 6 Receptor (IL6R), IL6R (gene 3570)
Briefly: LTEA_HepaRG_IL6R: Life Technologies and Expression Analysis (LTEA) Assay for Interleukin 6 Receptor (IL6R) using HepaRG (AID 2283510).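 For AC50: differentiated human HepaRG liver cells in serum-free induction medium; TaqMan qRT-PCR signal normalized to ACTB GAPDH and POLR2A housekeeping genes.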 The gist of the method:
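Cells were thawed, plated and cultured 48 h, then medium was changed to serum-free induction medium. Chemicals were added in duplicate (100 uM top, half-log steps, 0.5% DMSO) for 48 h. Lysates were analyzed by qRT-PCR for IL6R expression.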

The structures appear in SMILES notation. Active and inactive are the calls of the source. Rule for the calls: active = hit-call score of the fitted dose curve at least 0.9, where 1 is the maximum; inactive = score below 0.9.

Hypoxia-inducible factor 1-alpha (Homo sapiens), sequence (Q16665 whole entry, looked up): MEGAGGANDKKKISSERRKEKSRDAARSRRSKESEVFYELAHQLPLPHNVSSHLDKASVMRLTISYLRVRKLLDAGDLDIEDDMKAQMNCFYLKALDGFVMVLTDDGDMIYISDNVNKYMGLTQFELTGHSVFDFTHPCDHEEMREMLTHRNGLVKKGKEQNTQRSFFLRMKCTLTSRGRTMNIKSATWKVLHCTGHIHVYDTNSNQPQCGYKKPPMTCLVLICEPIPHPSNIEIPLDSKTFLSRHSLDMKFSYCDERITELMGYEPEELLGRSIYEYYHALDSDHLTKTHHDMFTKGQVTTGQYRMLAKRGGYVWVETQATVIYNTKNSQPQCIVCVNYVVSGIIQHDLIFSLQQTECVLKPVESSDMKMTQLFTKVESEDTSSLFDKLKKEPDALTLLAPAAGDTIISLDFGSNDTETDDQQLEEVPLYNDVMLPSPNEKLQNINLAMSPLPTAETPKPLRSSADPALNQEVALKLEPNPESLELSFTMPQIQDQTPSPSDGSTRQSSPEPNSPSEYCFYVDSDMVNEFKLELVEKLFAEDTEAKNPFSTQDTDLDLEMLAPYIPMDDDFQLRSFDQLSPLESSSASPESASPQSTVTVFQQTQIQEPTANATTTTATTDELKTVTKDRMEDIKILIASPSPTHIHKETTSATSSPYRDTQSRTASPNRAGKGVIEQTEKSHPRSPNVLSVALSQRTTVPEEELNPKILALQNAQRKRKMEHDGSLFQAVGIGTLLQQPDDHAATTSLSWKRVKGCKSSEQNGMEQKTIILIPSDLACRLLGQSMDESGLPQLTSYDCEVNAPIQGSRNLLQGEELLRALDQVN

`CCCc1ccccc1`: the molecule was called inactive (in [1]; in assay [2]; in [3]; in [4]; in the assay with HGF (gene 3082); in assay [5]). The call in [6], in assay [7], in assay [8] and in assay [9] was inactive.

For `OC[C@H]1O[C@@H]2O[C@H]3[C@H](O)[C@@H](O)[C@@H](O[C@H]4[C@H](O)[C@@H](O)[C@@H](O[C@H]5[C@H](O)[C@@H](O)[C@@H](O[C@H]6[C@H](O)[C@@H](O)[C@@H](O[C@H]7[C@H](O)[C@@H](O)[C@@H](O[C@H]1[C@H](O)[C@H]2O)O[C@@H]7CO)O[C@@H]6CO)O[C@@H]5CO)O[C@@H]4CO)O[C@@H]3CO`, the call (in assay [1]; in assay [2]; in assay [3]; in assay [4]; in the assay with HGF (gene 3082); in assay [5]) was inactive. Also, the outcome in [6], in [7], in [8] and in assay [9] was inactive.

In the case of `O=C(O)c1ccc2c(c1)nc(C(=O)NC1CCN(C3CC3)CC1)n2Cc1cc(-c2ccc(Cl)s2)on1`, the molecule was classed as inactive (in assay [1]; in assay [2]; in [3]; in assay [4]; in the assay with HGF (gene 3082); in assay [5]). Moreover, the result in [6], in assay [7], in assay [8] and in assay [9] was inactive.

Turning to `C=CN1CCCC1=O`, the molecule was classed as inactive (in assay [1]; in assay [2]; in [3]; in [4]; with HGF (gene 3082); in [5]). In addition, the result in assay [6], in [7], in assay [8] and in assay [9] was inactive.

Turning to `CC1(C)C(=O)N(Cl)C(=O)N1Cl`, the outcome (in assay [1]; in assay [2]; in [3]; in [4]; in the assay with HGF (gene 3082); in assay [5]) was inactive. The outcome in assay [6], in assay [7], in assay [8] and in assay [9] was inactive.

One may read the AC50 as the concentration giving half of the maximal activity seen. With `CCOc1ccc2[nH]cc(C(=O)NCc3ccccc3)c(=O)c2n1`, the result (in assay [1]; in assay [2]; in assay [3]; in assay [4]; in the assay with HGF (gene 3082); in assay [6]) was inactive. The molecule was classed as inactive in assay [7], in [8] and in assay [9]. Moreover, the AC50 in assay [5] is 15.8 µM (active).

For `CC[C@H](C)C(=O)O[C@H]1C[C@H](O)C=C2C=C[C@H](C)[C@H](CC[C@@H](O)C[C@@H](O)CC(=O)O)[C@H]21`, the outcome (in assay [1]; in [2]; in [3]; in [4]; with HGF (gene 3082); in assay [5]) was inactive. Moreover, the molecule was called inactive in assay [6], in assay [7], in assay [8] and in [9].

Regarding `O=C(O)c1cccc(C[C@@H]2COc3ccc(OCc4nc5cc(F)ccc5s4)cc3[C@@H]2O)c1`, the outcome in [1], in assay [5], in assay [6], in assay [7] and in assay [8] was inactive. In addition, the AC50 in assay [2] is 89.2 µM (active); in assay [3], 81.3 µM (active); in [4], 66.8 µM (active); with HGF (gene 3082), 50 µM (active); in assay [9], 50 µM (active).

Take `CC(C)CCCCCCOC(=O)C1CCCCC1C(=O)OCCCCCCC(C)C` (stereo not given): the result (in assay [1]; in assay [2]; in [3]; in assay [4]; in the assay with HGF (gene 3082); in assay [5]) was inactive. In addition, the result in assay [6], in assay [7], in assay [8] and in assay [9] was inactive.

With `C[C@]12C=CC(=O)C=C1CC[C@H]1[C@@H]3C[C@@H](O)[C@](O)(C(=O)CO)[C@@]3(C)C[C@H](O)[C@@]12F`, the molecule was classed as inactive (in assay [1]; in assay [2]; in assay [3]; in assay [4]; with HGF (gene 3082); in assay [5]). Moreover, the outcome in assay [6], in assay [7], in assay [8] and in [9] was inactive.

Consider `CCCOc1ccc(S(=O)(=O)N2CCN(CC)CC2)cc1-c1nc2c(CC)n(Cc3ccccn3)nc2c(=O)[nH]1`, for which the molecule was called inactive (in [1]; in assay [3]; in assay [4]; with HGF (gene 3082); in [6]; in assay [8]). In addition, the molecule was called inactive in assay [9]. Besides, the AC50 in [2] was 25.3 µM (active); in [5] it was 14.5 µM (active); in assay [7], 68.3 µM (active).

Regarding `CCCCOC(=O)c1ccccc1`, the molecule was classed as inactive (in [1]; in assay [2]; in [3]; in [4]; with HGF (gene 3082); in assay [5]). The call in [6], in [7], in assay [8] and in assay [9] was inactive.

For `OC[C@H]1O[C@@](CO)(O[C@H]2O[C@H](CO)[C@@H](O)[C@H](O)[C@H]2O)[C@@H](O)[C@@H]1O`, the molecule was called inactive (in assay [1]; in assay [2]; in assay [3]; in assay [4]; with HGF (gene 3082); in [5]). The call in assay [6], in [7], in [8] and in [9] was inactive.

As for `Nc1ccn([C@@H]2O[C@H](CO)[C@@H](O)[C@@H]2O)c(=O)n1`, the result (in assay [1]; in [2]; in assay [3]; in assay [4]; with HGF (gene 3082); in [5]) was inactive. Moreover, the call in [6], in assay [7], in assay [8] and in assay [9] was inactive.

Take `CCc1cccc(CC)c1N`: the molecule was classed as inactive (in assay [1]; in assay [2]; in assay [3]; in [4]; with HGF (gene 3082); in [5]). Besides, the call in assay [6], in assay [7], in assay [8] and in assay [9] was inactive.

As to `CCCCCCCCCCCCCCO`, the result (in assay [1]; in assay [2]; in assay [3]; in assay [4]; in the assay with HGF (gene 3082); in [5]) was inactive. Also, the result in assay [6], in assay [7], in assay [8] and in [9] was inactive.

`COc1cc(C(C)C)c2c(c1)S(=O)(=O)N(COc1cc(=O)n3cccc(OCCN4CCCCC4)c3n1)C2=O`: the outcome in [1], in [3], in [5], in assay [6] and in assay [7] was inactive. Besides, the AC50 in assay [2] was 19.7 µM (active); in assay [4], 20 µM (active); with HGF (gene 3082), 12.5 µM (active); in assay [8], 12.5 µM (active); in [9], 12.5 µM (active).
